Compound activity from PubChem BioAssay.
This is a sample that favours compounds with a hit; in the whole collection about 1.1% have one here.
OPRM1-OPRD1 ag = agonists of human mu-delta opioid receptor heterodimerization; activation, % at 9.3 µM; P35372+P41143; cells, OPRM1-OPRD1 heterodimerization, luminescence; AID 504326; 0.3% of 340,000 active; in the data active = activation above about 18%;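 note: 0% = vehicle-treated cells and 100% = reference agonist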
Target sequence (P35372 whole entry, looked up): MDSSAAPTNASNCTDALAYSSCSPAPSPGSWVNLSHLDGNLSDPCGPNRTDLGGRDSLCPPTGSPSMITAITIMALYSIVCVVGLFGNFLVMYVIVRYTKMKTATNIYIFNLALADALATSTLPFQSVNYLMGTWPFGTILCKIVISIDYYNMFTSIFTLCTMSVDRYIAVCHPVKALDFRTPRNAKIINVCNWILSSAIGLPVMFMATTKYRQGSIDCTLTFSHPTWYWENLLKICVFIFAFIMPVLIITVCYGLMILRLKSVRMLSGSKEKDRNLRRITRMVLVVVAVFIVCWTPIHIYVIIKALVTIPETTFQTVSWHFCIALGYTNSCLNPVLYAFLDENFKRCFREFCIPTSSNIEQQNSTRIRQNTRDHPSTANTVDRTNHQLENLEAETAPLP
Target sequence (P41143 whole entry, looked up): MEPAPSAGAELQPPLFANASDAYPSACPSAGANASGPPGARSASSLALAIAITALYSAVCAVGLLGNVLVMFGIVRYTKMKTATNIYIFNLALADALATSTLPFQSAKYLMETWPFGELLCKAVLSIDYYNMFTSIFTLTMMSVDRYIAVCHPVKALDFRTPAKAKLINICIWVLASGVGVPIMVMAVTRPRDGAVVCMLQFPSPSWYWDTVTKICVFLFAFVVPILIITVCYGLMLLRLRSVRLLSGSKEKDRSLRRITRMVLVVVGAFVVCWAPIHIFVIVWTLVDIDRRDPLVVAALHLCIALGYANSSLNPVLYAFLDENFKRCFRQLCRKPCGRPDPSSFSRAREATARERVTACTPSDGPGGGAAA
A1 inh = inhibitors of the anti-apoptotic protein A1, read as caspase activation; MEF A1-2A-BIM cells, Caspase-Glo 3/7 luminescence, 3 h; percent of clofoctol response, vehicle zero; caspase activation, % (no concentration beside the values); 0.066% of 330,000 active; AID 2462;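 active = over half of replicate activation scores above 10%, or exactly half above 10 with the replicate mean above 10; inconclusive = replicate mean below 10 yet half the replicates above 10; inactive = over half of replicates below 10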
MOR-DOR inv ag = inverse agonist of human OPRM1-OPRD1 heterodimerization; inhibition, % at 9.3 µM; 0.21% of 340,000 active; cell-based MOR-DOR heterodimer luminescence, inverse agonism; in the data active = inhibition above about 22%, passing the limit was not always enough;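 note: 0% = cells with DMSO and 100% = wells without cells with DMSO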
HTR5A inv ctr = inverse agonist of human HTR5A in OPRM1-OPRD1 counter-screen | 0.083% of 340,000 active | inhibition, % at 9.3 µM | HTR5A cell line, luminescence, inverse agonism | AID 504634; in the data active = inhibition mostly above about 23%, no sharp cut-off; inactive = mostly below about 18%;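 note: 0% = cells with DMSO and 100% = no-cell wells with DMSO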
HTR5A ag ctr = activates human HTR5A in OPRM1-OPRD1 agonist counter-screen | P47898 | HTR5A agonist assay, luminescence, cell-based | activation, % at 9.3 µM | 0.61% of 340,000 active | AID 504692; in the data active = activation mostly above about 9.5%, no sharp cut-off; inactive = mostly below about 7.6%;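 note: 0% = cells with vehicle only and 100% = reference agonist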
MOR-DOR inv conf = confirmation of human OPRM1-OPRD1 heterodimerization inverse agonists. shares compounds with MOR-DOR inv ag. cells expressing OPRM1/OPRD1 heterodimer, luminescence. inhibition, % at 9.3 µM. 20% of 580 active; in the data active = inhibition above about 32%;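 note: 0% = cells with DMSO and 100% = wells lacking cells with DMSO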
HTR5A inv ctr2 = counter-screen for OPRM1-OPRD1 inverse agonists: human HTR5A inverse agonism. shares compounds with MOR-DOR inv ag. HTR5A-expressing cells, luminescence. inhibition, % at 9.3 µM. 580 tested, under 10 active. AID 504914; call rule not given here;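 note: 0% = cells with DMSO and 100% = no-cell wells with DMSO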
* = called active by the depositor; i = inactive; ? = inconclusive; . = no result shown.

SMILES	OPRM1-OPRD1 ag	A1 inh	MOR-DOR inv ag	HTR5A inv ctr	HTR5A ag ctr	MOR-DOR inv conf	HTR5A inv ctr2
Cc1ccc(N/N=C/c2cccnc2)cc1	-10	0	52*	-3	1	-237	-17
ON(Cc1c(F)cccc1Cl)Cc1c(F)cccc1Cl	-7	1	35*	2	-4	70*	9
COc1ccc(CC(=O)OCC(=O)c2ccc(S(=O)(=O)N3CCCCC3)cc2)cc1	-13	1	50*	29	-11	13	8
CCCNC(=O)c1nnsc1S(=O)(=O)c1ccc(Cl)cc1	-6	.	32*	11	-4	12	-5
CC(C)OC(=O)C(=O)NNc1ccccc1	-3	0	24*	8	-3	4	3
CC(=O)Nc1ccc(Br)cc1C(=O)C(=O)O	-7	0	36*	11	-5	-13	-37
O=C(O)CC(Cc1ccc(Br)cc1)C(=O)Nc1ccccc1 (centres undefined)	-1	0	4	1	0	.	.
Cc1ccc(NC(=O)COC(=O)CC2CCCC2)cc1F	5	-1	-27	5	-1	.	.
O=C(COc1ccc2c3c(c(=O)oc2c1)CCCC3)NCCN1CCOCC1	-3	-1	16	6	2	.	.
O=C(COC(=O)c1ccco1)c1ccc(S(=O)(=O)N2CCCCC2)cc1	-10	0	53*	18	-3	9	9
COc1ccc(Br)cc1-c1nc(CCl)cs1	-3	1	14	11	-4	.	.
Cc1nc(SCC(=O)N2CCC(Cc3ccccc3)CC2)[nH]c(=O)c1C	-1	0	9	9	-5	.	.
CN(C)C(=O)CSc1n[nH]c(=O)n1CCc1ccccc1	-6	0	38*	3	-2	-58	-3
CCNC(=S)NNC(=S)NCc1ccccc1	-4	0	21	13	-3	.	.
O=C1Nc2ccccc2C1=NN1CCCCCC1	-7	.	38*	20	-5	26	-2
Cn1nnc(NC(=S)NC(=O)c2cccc3ccccc23)n1	-8	1	41*	5	-1	9	3
CCCc1c(C(=O)NNc2ccc(C)cc2)cnn1-c1ccccc1	-8	0	39*	-1	2	-3	-16
COc1ccc(S(=O)(=O)N=Nc2c(O)[nH]c3ccccc23)cc1	-9	2	45*	21	0	-63	4
Cc1nc2ccc(NC(=O)N3CCSCC3)cc2s1	-1	0	6	-1	1	.	.
Cc1ccc(S(=O)(=O)N2CC(O)CC2C(=O)O)cc1 (centres undefined)	-4	1	19	0	0	.	.
CC(C(=O)OCC(=O)c1cccc([N+](=O)[O-])c1)N1C(=O)C2C3C=CC(C3)C2C1=O (centres undefined)	-9	1	48*	19	-7	i	-16
O=C1Nc2ccccc2/C1=N/c1sc2c(c1C(=O)NCCc1ccccc1)CCCC2	-6	-2	34*	-24	2	21	14
O=[N+]([O-])c1cccc(/C=N/NS(=O)(=O)c2ccccc2)c1	-7	0	38*	-11	0	21	0
O=C1C(=O)N(CC(=O)N2CCCC2)c2ccccc21	-5	-1	28	5	2	.	.
O=C1Cc2cccc3cccc1c23	-5	0	30*	-8	-3	12	-17
SMILES	OPRM1-OPRD1 ag	A1 inh	MOR-DOR inv ag	HTR5A inv ctr	HTR5A ag ctr	MOR-DOR inv conf	HTR5A inv ctr2
CCCCNS(=O)(=O)C1CCS(=O)(=O)C1 (centres undefined)	0	0	-1	6	0	.	.
COC(=O)c1ccc(NC2(C#N)C(=O)Nc3ccccc32)cc1 (centres undefined)	-14	3	83*	12	-4	64*	16
O=[N+]([O-])c1ccc(O)c(/C=N/Nc2ccccc2Cl)c1	0	-1	-1	-2	1	.	.
COCCn1c(=S)[nH]c2cc(C(=O)N3CCN(Cc4ccc5c(c4)OCO5)CC3)ccc2c1=O	0	0	-2	19	4	.	.
O=C(C[n+]1ccccc1)NNc1ccccc1	-6	0	33*	-21	0	24	-16
N#CCCCCn1ccc(NC(=O)c2ccc(Cl)cc2O)n1	-2	0	9	-5	2	.	.
CCCCCCCCCCCCCCCC[n+]1ccc(C(N)=O)cc1	0	1	0	-14	2	.	.
Cc1cccc(N=C2C(=O)Nc3c(Cl)cccc32)c1	-12	0	56*	-10	3	27	7
O=C(CCc1ccc(S(=O)(=O)NCCc2ccccc2)cc1)NCc1ccco1	-3	0	11	-7	-2	.	.
CC(=O)NC(=S)Nc1ccccc1C(=O)Nc1ccccc1	-5	0	27*	-24	-2	7	-2
Cc1ccc(C(=O)COC(=O)c2cnccn2)cc1[N+](=O)[O-]	-11	1	54*	19*	-7	33*	17
Cc1cnc(N=Nc2ccccc2)[nH]1	-3	.	13	-4	1	.	.
COC(=O)c1ccc2c(c1)C(C)(C)C(/C=C/c1ccc(OC)c(OC)c1OC)=[N+]2C	4	0	-20	5	-2	.	.
O=C(CCc1nnc(Cc2c[nH]c3ccccc23)o1)NCC1CC12CCCCC2 (centres undefined)	0	0	-1	-34	3	.	.
CCOC(=O)c1[nH]cnc1C(=O)Nc1ccc([N+](=O)[O-])cc1	-5	-1	20	8	-2	.	.
O=C(CCOc1ccccc1)OCC(=O)c1cc2ccccc2o1	-9	0	37*	10	-4	-14	28
O=S(=O)([N-]c1nc2ccccc2nc1-[n+]1ccccc1)c1ccc(F)cc1	-1	0	4	-3	1	.	.
C(=N\Nc1nc2ccccc2[nH]1)/c1cccc2nccnc12	.	-1	.	.	.	.	.
CC(C)(O)CCC(C)(C)O	-3	-1	16	-10	2	.	.
O=c1[nH]cnc(O)c1C(c1ccc(Br)cc1)c1c(O)nc[nH]c1=O	-2	-1	10	17	6	.	.
O=S(=O)(Cc1ccccc1)N(O)c1ccccc1	-7	-1	43*	6	-2	-11	0
CCC(Oc1ccccc1)C(=O)Nc1ccccn1 (centres undefined)	-2	1	11	16	-2	.	.
